Bioassay records deposited in PubChem BioAssay by National Center for Advancing Translational Sciences (NCATS).
Many of the other results were omitted from the sample, so hits are more common in it than they were.
Pf Dd2 inh – inhibitors of Plasmodium falciparum Dd2 growth | 4.3% of 120,000 active | Potency, µM (highest dose often 28.9 µM), usual class: inhibitors | P. falciparum Dd2 growth, SYBR Green, 72 h; active = well fitted inhibition curve with a large enough effect; note: nearly all actives have a fitted effect of over 65% in size
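Readout: SYBR Green fluorescence, 485 nm excitation, 535 nm emission, after ~16 h lysis at 37C. Before that, Dd2-infected red cells (2.5% hematocrit) grew 72 h with compound, 29 uM top final concentration.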
Each line names hits and unclear results; the compound was inactive in the other large screens.

O=C1Nc2ccc(-c3ccc4c(c3)OCO4)cc2C(=O)N2CCN(C(=O)c3cccs3)C[C@@H]12	Pf Dd2 inh 13µM
Fc1ccc(CCC2CCCN(Cc3nccs3)C2)cc1F (centres undefined)	none
Cc1cc(Cn2cc3c4c(cccc42)[C@H](CC(C)C)N[C@H](C(=O)NCc2cncn2C)C3)no1	Pf Dd2 inh 11µM
O=C1CCN(C(=O)c2cccnc2)CCCC(C(=O)NCCC2=CCCCC2)CCN1 (centres undefined)	none
COc1cccc(C(=O)Nc2c(C(=O)Nc3ccc(F)cc3)oc3ccccc23)c1OC	none
Cc1ccc(F)cc1S(=O)(=O)NC1CCN(c2ccc(=O)n(CC3CC3)n2)CC1	none
COc1cccc(NC(=O)CSc2nc3c([nH]c4ccccc43)c(=O)n2-c2cc(C)cc(C)c2)c1	Pf Dd2 inh 8.9µM
COc1ccc(CC(=O)N[C@H]2[C@H](O)[C@H](O)C[C@@H]2c2ccc(C(F)(F)F)cc2)cc1	none
CCOc1ccc(NC(=O)c2ccc(-c3ccccc3)s2)cc1	none
Cc1occc1C(=O)N1CCC2(CCCN(Cc3cccnc3)C2=O)C1 (centres undefined)	none
CS(=O)(=O)N1C[C@@H](Oc2ccccc2)C[C@H]1C(=O)N1CCOCC1	none
COc1ccc(-c2nc(CSCC(=O)N3CCN(c4ccccc4F)CC3)c(C)o2)cc1	Pf Dd2 inh 6.3µM
COc1ccc(C(=O)Nc2cnc(-c3ccc(Cl)cc3)nc2)cc1	none
COc1ccc(Br)cc1CNC(=O)c1ccc2c(c1)N(Cc1ccc(C)cc1)CCS2	none
CN(C(=O)C1CCN(c2ncnc3c2nc2n3CCCCC2)CC1)c1ccccc1F	none
Cc1ccc(NC(=O)Cn2c(=O)c(-c3noc(C)n3)c3n(c2=O)CCCCC3)c(C)c1	none
CC(=O)NC1(C)CCN(Cc2cnc(-c3cccc(N(C)C)c3)s2)CC1	none
COCCOC1CN(C2CCN(C(=O)c3ccc(OC)c(F)c3)CC2)C12CCCCC2 (centres undefined)	none
COC1CN(C2CCN(C(=O)Cc3ccccc3)CC2)C12CCOCC2 (centres undefined)	none
CCCS(=O)(=O)N1CC(c2nc(CCOc3cccc(C)c3)no2)C1	none
COC(=O)c1ccc(Cl)cc1NC(=O)N(Cc1ccc(C)o1)C1CCN(C(C)=O)CC1	none
O=C(NC1CCCC1)N1CCC2(CC1)CC(N(C(=O)c1ccccc1)C1CC1)CCO2 (centres undefined)	none
O=C(NC1C[C@H]2CC[C@@H](C1)N2C(=O)Cc1ccc(Br)cc1)c1ccncc1 (some centres undefined)	none
Clc1ccc(CNc2nc3ccccc3c3nc(-c4cccnc4)nn23)cc1	none
CC12CN3CC(C)(CN(C1)C3c1ccc(OCc3ccccc3)cc1)C2=O (centres undefined)	none
CCOC(=O)c1ccc2c(c1)N(Cc1ccccc1)C(=O)c1ccccc1S2	none
COCCc1noc([C@@H]2CN(Cc3cccc(C#N)c3)C[C@H]2CO)n1	none
O=C(c1ccc2c(c1)OCO2)N1CCC2(CC1)N=C(c1ccc(Br)cc1)NO2	none
Cc1cc(N2CCC(NC(=O)c3ccc4nc[nH]c4c3)C2=O)ccc1F (centres undefined)	none
COC[C@H]1NC(=O)CC[C@H]1C(=O)NCCc1ccccc1	none
Cc1ccc(NC(=O)Cn2c(=O)c(-c3noc(C)n3)c3n(c2=O)CCCCC3)c(Cl)c1	none
CN(C)c1ccc(CNC(=O)Cn2c(-c3cccs3)cc3cc(Cl)ccc32)cc1	none
CCOc1cc(=O)n2c(c1C(=O)Nc1cccc(OC)c1)CCCCC2	none
CCOc1ccccc1CN1CCC2(CCN(Cc3ccsc3)CC2)Oc2ccccc21	Pf Dd2 inh 10µM
Cc1cccc2c1nc1n2[C@@H](CNC2CCCCC2)COC1	none
CN(C)C(=O)N1CCC2(C1)C(=O)N(CCc1ccccc1)c1ccccc12 (centres undefined)	none
NC1(Cc2cc(CN3CCN(c4ccccc4)CC3)on2)COC1	none
Cc1cc(C(=O)NCC2(COc3cnccn3)C[C@@H](O)[C@@H](O)C2)no1 (some centres undefined)	none
CCC(=O)N1CC(n2cc(C(=O)NCC3CC3)nn2)C1	none
Cc1cc(C)c2nc(N(Cc3cccnc3)C(=O)Cc3ccccc3)sc2c1	Pf Dd2 inh 10µM
Cc1cc2c(cc1C)NC(CC(=O)Nc1cccc(C)c1C)C(=O)N2 (centres undefined)	Pf Dd2 inh 3.2µM
O=C(Nc1ccc2c(c1)OCCO2)N1CCCC(Cc2noc(-c3ccncc3)n2)C1 (centres undefined)	none
CN1CCC(NC(=O)c2n[nH]c3c2CN(C(=O)c2ccccc2)CC3)CC1	none
O=C(c1ccncc1)N1CCCC(CN2CCOCC2)CC1 (centres undefined)	none
C[C@H](O)c1onc(-c2ccc(F)cc2)c1C(=O)NC1CCCC1	none
CCCN1CCN(CCCNC(=O)c2ccc3c(c2)sc2nc(-c4ccc(OCC)cc4)cn23)CC1	Pf Dd2 inh 1.3µM
O=C(CCc1nnn2c1CN(C(=O)c1ccccc1)CC2)NC1CC1	none
CCN1CCN(C(=O)Cn2ncc3c4ccccc4n(Cc4c(C)cc(C)cc4C)c3c2=O)CC1	Pf Dd2 inh 13µM
O=C(Nc1ccc2c(c1)N(C1CCCC1)C(=O)c1ccccc1S2)c1ccccc1	none
CC(C)C1=NOC2(CCN([S+](=O)([O-])c3ccccc3)C2)C1 (centres undefined)	none
O=C(N[C@H](c1ccccn1)C1CC(O)C1)c1cnc2ccccn2c1=O (some centres undefined)	none
CCN1CCN(c2ncc3c(n2)CCN(Cc2cc(Br)cs2)C3)CC1	Pf Dd2 inh 13µM
COc1cccc(CC(=O)NC(C)C(=O)N2CCN(c3ccccn3)CC2)c1 (centres undefined)	none
Clc1ccc(CN2CCC(CNc3ncnc4onc(-c5ccc(Cl)cc5)c34)CC2)cc1	Pf Dd2 inh 4.5µM
Cc1c(-c2ccc(Cl)cc2)n[nH]c1C(=O)N[C@@H]1CCNC[C@H]1O	none
COc1cccc(NC(=O)COc2ccc(-c3nnc4n3CCCC4)cc2)c1	Pf Dd2 inh 2.82µM
Cc1nnc(CN2CCN(C)C3(CCC(=O)N(CC(=O)O)CC3)C2)o1 (centres undefined)	none
CCOc1ccc(NC(=O)Nc2nnc(N3CCCCC3C)s2)cc1 (centres undefined)	Pf Dd2 inh 11µM
COc1ccc(-c2cn3c(n2)sc2cc(C(=O)Nc4c(C)cccc4C)ccc23)cc1	none
O=C([C@H]1C[C@H](Oc2ccccc2)CN1Cc1ccc2[nH]ccc2c1)N1CCOCC1	none
COc1cccc(OCc2cc(C(=O)NC3CCOC(C)(C)C3)n[nH]2)c1 (centres undefined)	none
O=C1CCCCCN1C1CCN(Cc2ccsc2)CC1	Pf Dd2 inh 7.1µM
CCn1cc(-c2ccc(Cl)cc2)cc1C(=O)NCCN1CCOCC1	none
O=C1NCC2(CCN([S+](=O)([O-])c3cccs3)CC2)Oc2ccccc21	none
Cc1ccsc1C(=O)N1CCc2n[nH]c(=O)n2CC1	none
CC1=C[C@@H](CNC(=O)c2ccccc2)[C@H](C(C)C)C[C@H]1CC(=O)NCc1cccnc1	none
COCC1CN(C2CCC2)CC12CCN(C(=O)c1cccc(C#N)c1)CC2 (centres undefined)	none
COCCCNC(=O)[C@@H]1Cc2cn(Cc3cc(C)on3)c3cccc(c23)[C@H](CC(C)C)N1	none
